# In the library only some 12% were active in any assay of this set; here they are far more common.
# Shiga toxin inh – A qHTS for Small Molecule Inhibitors of Shiga Toxin; inhibition, % at 38.7 µM; 9.2% of 290,000 active; Vero cells, Shiga toxin protein synthesis inhibition reporter; in the data active = inhibition mostly above about 28%, no sharp cut-off; inactive = mostly below about 43%; also: 0% is about no effect
# Marburg entry inh – qHTS for inhibitors of binding or entry into cells for Marburg Virus; Marburg virus pseudotyped entry inhibition, cell reporter; Potency, µM (titrated, usually from 37.8 µM), for the others: top-dose activity change, negative = inhibition, most hits filed as inhibitors; 1.8% of 300,000 active; AID 540276, 2011; calls by dose curve; tested in HEK293 cells; also: potency is read from the fitted curve at half-maximal effect; % is scaled to controls: 0 for no effect and ±100 for the full control effect
# CHX counter – Cycloheximide Counterscreen for Small Molecule Inhibitors of Shiga Toxin; max response, %; AID 2314, 2010; cell reporter, cycloheximide protein synthesis inhibition counterscreen; 12% of 300,000 active; in the data active = max response mostly above about 13%, no sharp cut-off; inactive = mostly below about 14%; also: read at 38.3 µM for the half of the compounds with a filed dose; 0% is about no effect
# Lassa entry inh – qHTS for Inhibitors of binding or entry into cells for Lassa Virus; Lassa virus pseudotype entry inhibition, cell reporter; Potency, µM (doses to about 37.9 µM), for the others: at the top dose activity change, negative = inhibition, hits mostly inhibitors; 1.2% of 300,000 active; AID 540256, 2011; calls by dose curve; tested in HEK293 cells; also: potency is read from the fitted curve at half-maximal effect; % is scaled to controls: 0 for no effect and ±100 for the full control effect; nearly all actives have a fitted effect of over 50% in size
# Active calls of the source: *; ? = inconclusive; nt = no result shown; [ ] = remark or other dose.
SMILES,Shiga toxin inh,Marburg entry inh,CHX counter,Lassa entry inh
O=C(OCC(=O)C12CC3CC(CC(C3)C1)C2)c1cnccn1,-31,17%,7,0%
O=C(COc1ccc2ccccc2c1Br)NCc1ccccn1,57*,?,23*,1%
CCOC(=O)c1cc2c(s1)-c1c(C)cccc1OC2,168*,nt,51*,nt
O=C(CCSc1ccc(Cl)cc1)NC1CCCCC1,43,?,6,6%
O=C(NCc1cccnc1)/C(=N\O)c1ccccc1,-5,-1%[46.1 µM],-7,10%
Cc1cc(C(=O)NNC(=O)/C=C/c2ccccc2Cl)c(C)o1,2,nt,-3,nt
CC1=NN(C(C#N)c2ccccc2C)C(C)(C)C1 (centres undefined),13,-8%,-3,-2%
COc1ccc(CC(=O)NNS(=O)(=O)c2ccc([N+](=O)[O-])cc2)cc1OC,-4,-3%[46.1 µM],-3,21%[46.1 µM]
O=C(Cc1c(F)c(F)c(F)c(F)c1F)Nc1nc(-c2ccccc2)cs1,17,?,-4,?
CCOc1ccc(NC(=O)Nc2ccc3c(c2)CCC3)cc1,-6,?,3,0%[46.1 µM]
COc1ccc(S(=O)(=O)NCC(c2ccco2)N2CCOCC2)cc1OC (centres undefined),nt,nt,nt,15%[46.1 µM]
COc1ccc(-n2nc(C(=O)N(C)c3cc(Cl)ccc3OC)c3c4ccccc4n(C)c3c2=O)cc1,nt,-10%[46.1 µM],nt,8%[46.1 µM]
O=C(CSc1nnc(NC2CCCCC2)s1)Nc1ccc(N2CCOCC2)cc1,41*,-2%,21*,30%[14.3 µM]
COc1ccc2cc(-c3[nH]ncc3CN3C[C@@H]4CCC[C@H]3C4)ccc2c1,27,?,32*,-18%[46.1 µM]
Brc1ccccc1OCCOc1cccc2cccnc12,68*,?,16*,14%
O=C(OCc1nnc(-c2ccccc2)o1)c1cc2ccccc2cc1O,31,nt,12,nt
O=S1(=O)C2CC3OC2(CC3c2ccc(F)cc2)CN1Cc1ccc(Cl)cc1 (centres undefined),-11,nt,2,nt
Cc1ccccc1NC(=O)Nc1ccc2c(c1)CCC2,104*,nt,28*,nt
CCCN1C(=O)C2(c3ccccc31)c1c(oc3ccccc3c1=O)C(=O)N2CCCOC(C)C (centres undefined),nt,-13%[46.1 µM],nt,13%[46.1 µM]
CCOc1ccc(S(=O)(=O)N(CC)CC(=O)NCc2ccncc2)cc1,-9,1%,1,4%
CC1Oc2ccccc2OC1C(=O)Nc1nccs1 (centres undefined),25,-4%[46.1 µM],18*,21%[46.1 µM]
COC1C=CC=C(C)C(=O)NC2=CC(=O)C(N)=C(CC(C)CC(OC)C(O)C(C)C=C(C)C1OC(N)=O)C2=O (centres undefined),nt,0.2µM*,nt,0.45µM*
NNc1cc([N+](=O)[O-])cc2c1C(=O)N(Cc1ccccc1)S2=O (centres undefined),31,nt,7,nt
Cn1ncc(Cl)c1C(=O)Nc1ccc(CN2CCCCC2)cc1,31,1%[46.1 µM],0,20%[46.1 µM]
O=C(CCN1CCCC1Cc1ccccc1)c1ccc2c(c1)OCCO2 (centres undefined),43,?,13,?
SMILES,Shiga toxin inh,Marburg entry inh,CHX counter,Lassa entry inh
CCOc1ccc(-c2cn(-c3ccc(OC)cc3)c(SC)n2)cc1,113*,?,68*,?
COc1ccc(-c2cc(=O)oc3cc(O)ccc23)cc1,11,-30%[46.1 µM],-1,?
CCCN1CN(Cc2ccco2)c2nc3ccccc3n2C1,49,-1%,36*,0%
COc1ccccc1NC(=O)CSc1nnc(C)s1,-4,?,-3,12%[46.1 µM]
Cc1cc(Cl)c2oc(C(=O)N3CCN(c4ccncc4)CC3)c(C)c2c1,nt,3.5µM*,nt,?
CC(C)CC1NC(=O)N(CC(=O)Nc2ccc3c(c2)OCCO3)C1=O (centres undefined),nt,26%,nt,17%
CC(C)(C)C#CC(CCc1ccccc1)OS(N)(=O)=O (centres undefined),21,nt,12*,nt
O=C(Nc1ccc2oc(-c3cccnc3)nc2c1)c1ccco1,47,15%,36*,?
C/C(=N/NC(=O)c1cccs1)c1ccc(N2CCOCC2)cc1,70*,1%,51*,13%
Cc1ccc(-n2ccnc(NCCc3ccc(S(N)(=O)=O)cc3)c2=O)c(C)c1,nt,nt,nt,-12%[46.1 µM]
COc1cc(Cl)ccc1OCc1cc(C(=O)N2C[C@H]3CC[C@H]2C3)no1,108*,-27%,55*,6%
Cc1cccc(OCCn2c(=O)n(C)c3ccccc32)c1,115*,nt,67*,nt
O=C(/C=C/c1nc2ccccc2s1)N1CCCCCC1,53*,?,35*,-24%[46.1 µM]
O=c1[nH]c(-[n+]2ccccc2)c(/C=N/N=C(\[O-])c2ccccc2)s1,41*,-6%[46.1 µM],19*,4%
COc1ccccc1NC(=O)Cn1c(=O)n(CCC(=O)NCC2CCCO2)c(=O)c2cc(OC)c(OC)cc21 (centres undefined),nt,-4%[46.1 µM],nt,-2%[46.1 µM]
CC(=O)c1ccc(NC(=O)Cn2c3ncccc3c(=O)n2-c2ccc(C)cc2)cc1,nt,9%[46.1 µM],nt,6%[46.1 µM]
COCCn1c(C)cc(C(=O)CSc2nc3ccccc3c(=O)[nH]2)c1C,92*,?,53*,?
Cc1cc(F)ccc1NC(=O)C1CCCN(C(=O)c2cnn(-c3ccccc3)c2-n2cccc2)C1 (centres undefined),nt,5%[46.1 µM],nt,-23%[46.1 µM]
COc1ccc(-c2cc(-c3c(O)c(OC)c4occc4c3OC)[nH]n2)cc1,79*,?,21*,-8%
CC(=O)c1cnc(Nc2ccc(C)cc2)s1,45*,?,30*,?
CCOC(=O)NC(=S)Nc1c(C)n(C)n(-c2ccccc2)c1=O,-11,-7%[14.2 µM],-2,-3%
O=C(CN(C(=O)Cn1nnc(-c2ccc(F)cc2)n1)c1ccc(F)cc1)NC1CCCC1,-7,1%,2,-2%
COc1ccccc1NC(=O)c1ccc2nsnc2c1,107*,-7%[46.1 µM],26*,0%
CCCCC(=O)Nc1nnc(S(=O)(=O)N(CC)c2ccc(OC)cc2)s1,3,nt,-1,nt
COC1=CC(=O)O[C@@H](/C=C\c2ccccc2)C1,nt,18%,nt,nt
SMILES,Shiga toxin inh,Marburg entry inh,CHX counter,Lassa entry inh
Cc1nc(N)sc1-c1csc(NCc2ccccc2)n1,15,14%,5,2%
N#C/C(=C\c1ccc(OCc2ccccc2)cc1)C(=O)Nc1ccc(C(=O)O)cc1,46*,-11%,26*,?
COc1ccc(CCNc2ncnc3c2cnn3-c2ccc(F)cc2)cc1,nt,nt,nt,2%[46.1 µM]
N#C/C(=C\c1c(N2CCCCCC2)nc2ccccn2c1=O)C(=O)NCc1ccco1,41,7%[46.1 µM],38*,7%
Cc1cc(C)c2c(=O)cc(C(=O)Nc3c(C)n(C)n(-c4ccccc4)c3=O)oc2c1,nt,-18%[46.1 µM],nt,21%[46.1 µM]
O=C(O)/C=C/c1ccc2c(-c3ccccc3)onc2c1,9,?,6,?
